# Screens: PubChem BioAssay, Broad Institute
# Sampled rows, rich in hits. Any-hit rate of the full collection: about 1.4%.
# PGC1a acetyl inh – modulators of PGC1a acetylation; inhibition, % at 15.6 µM; U2OS PGC1a acetylation, AlphaScreen anti-acetyl-lysine; with virally co-expressed GCN5 acetyltransferase; hit rate 0.17% among 350,000; AID 651687;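 active = every replicate shows inhibition of at least 40%; inconclusive = mean inhibition at least 40% but some replicate below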;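 note: 0% = neutral control wells and 100% = positive control wells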
# ERAP1 inh – ERAP1 (human) enzyme inhibition; AID 652197; Q9NZ08; recombinant ERAP1, Leu-AMC fluorescence, 60 min; hit rate 0.15% among 340,000; inhibition, % at 10.7 µM;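 active = mean replicate inhibition of at least 30%, or all replicates individually reaching that 30% level; inactive = mean below 30% and not every replicate reaching it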;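 note: 0% = neutral control wells and 100% = L-leucinethiol positive control wells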
# RAD52 inh – blocks human RAD52 DNA annealing; hit rate 0.46% among 360,000; inhibition, % at 18.7 µM; recombinant RAD52 DNA annealing, FRET fluorescence;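 active = every replicate showing at least 50% inhibition; inconclusive = mean inhibition at least 50% but not in every replicate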
# MLL AF4-AF9 inh – inhibitors of human MLL-AF4/AF9 interaction; P42568; AlphaScreen, biotin-AF4 peptide binding to FLAG-AF9; inhibition, % at 10 µM; hit rate 0.47% among 350,000;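 active = every replicate reaching a set inhibition limit, whatever the replicate mean, cut at about 25% in these data; inconclusive = mean inhibition reaches that limit but some replicates miss it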;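 note: 0% = plate neutral control median and 100% = total signal loss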
# Target sequence (P42568 whole entry, looked up): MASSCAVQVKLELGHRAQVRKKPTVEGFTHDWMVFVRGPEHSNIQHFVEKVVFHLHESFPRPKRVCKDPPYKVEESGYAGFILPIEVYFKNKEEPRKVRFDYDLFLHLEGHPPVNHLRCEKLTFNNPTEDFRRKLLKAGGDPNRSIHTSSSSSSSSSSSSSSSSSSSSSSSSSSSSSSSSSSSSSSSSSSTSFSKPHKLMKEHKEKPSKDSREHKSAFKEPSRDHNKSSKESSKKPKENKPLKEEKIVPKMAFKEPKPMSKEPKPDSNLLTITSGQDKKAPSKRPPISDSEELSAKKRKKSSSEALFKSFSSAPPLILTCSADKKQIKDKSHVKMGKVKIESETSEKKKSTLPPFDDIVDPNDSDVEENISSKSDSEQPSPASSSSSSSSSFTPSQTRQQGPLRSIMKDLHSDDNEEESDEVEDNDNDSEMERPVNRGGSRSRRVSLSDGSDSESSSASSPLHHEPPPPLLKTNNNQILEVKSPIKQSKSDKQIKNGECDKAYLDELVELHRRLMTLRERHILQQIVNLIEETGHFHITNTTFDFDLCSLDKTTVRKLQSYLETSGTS
# INS-1E GSIS act – primary screen for activators of insulin secretion dependent on glucose, INS-1E cells, GLuc reporter luminescence. INS-1E GLuc reporter insulin secretion, 2-3 h. hit rate 0.61% among 370,000. AID 743287. activation, % at 16.6 µM;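 active = lowest replicate activation of at least 40%, so every replicate reaches that level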;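 note: 0% = median of neutral control wells and 100% = median of IBMX positive control wells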
# RAD54 branch – RAD54 (human) branch migration inhibition | Q92698 | RAD54 Holliday junction branch migration, FAM/BHQ fluorescence | inhibition, % at 10.4 µM | hit rate 0.14% among 360,000 | AID 602329;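 active = mean normalized replicate activity at least 40 and at least half of replicates scoring 40 or more; inconclusive = only one of the two criteria met; inactive = mean below 40 and under half of replicates reaching 40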;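 note: 0% = median of neutral control wells and 100% = median of positive control wells; inhibitors cause a drop in the FAM fluorescence signal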
# * = called active by the depositor; ? = inconclusive; . = no result shown; ! = a repeat was not active.
SMILES,PGC1a acetyl inh,ERAP1 inh,RAD52 inh,MLL AF4-AF9 inh,INS-1E GSIS act,RAD54 branch
C[C@@H]1CCCCO[C@@H](CN(C)C)[C@@H](C)CN([C@H](C)CO)C(=O)c2cc(NC(=O)Nc3ccc(C(F)(F)F)cc3)ccc2O1,6,0,54*,2,-18,-1
COc1ccc2c3c(n(C)c2c1)[C@@H](CO)N(Cc1ccccc1)CC31CCN(C)CC1,-3,.,.,8,3,.
Cc1ccc(C2C(C#N)=C(N)Oc3nc(-c4ccccc4)[nH]c32)o1 (stereo not drawn),-1,.,.,.,.,12
COc1ccc2c3c(n(C)c2c1)[C@H](CO)N(C(=O)CN1CCOCC1)CC31CN(Cc2ccncc2)C1,.,5,15,1,16,.
CC(Oc1ccc2c3c(c(=O)oc2c1)CCC3)C(=O)N[C@@H](Cc1ccccc1)C(=O)O (stereo partly drawn),75*,15,2,-2,.,7
c1ccc(Nc2c3c(nc4ccccc24)CCC3)cc1,.,0,14,3,7,.
CN(C)c1cc(N/N=C\c2ccccc2)nc(N(C)C)n1,4,2,12,26*,-14,.
COc1cccc(C(=O)Nn2cnnc2)c1OC,75*,6,4,-5,-2,5
COc1cccc(CN2CC3(C2)[C@H](c2ccccc2)[C@@H](CO)N3Cc2cccc(OC)c2)c1,.,.,.,.,0,.
O=C(NCC1CC1)[C@@H]1N[C@@H]2c3ccc(C4=CCCCC4)c(=O)n3C[C@@H]2[C@H]1CO,.,0,5,-14,-3,7
Fc1cccc(-c2ccc([C@@H]3[C@@H]4CN(Cc5nccs5)C[C@H]3N4)cc2)c1,-75,-5,38,14,33,.
Cc1cc(CCNC=O)c(C)c2c1oc1ccccc12,.,6,-9,-1,57*,.
O=C(Oc1ccc[nH]c1=O)c1cc([N+](=O)[O-])cc([N+](=O)[O-])c1,53*,3,-192,-5,7,-5
COc1cccc(/C=C2\SC(=S)N(CC3CCCO3)C2=O)c1 (stereo not drawn),.,0,-3,32*,16,.
c1ccc2nc3c(nc2c1)c1ccccc1n3CCN1CCOCC1,14,.,.,.,72*,.
CN1C(=O)c2cc(NC(=O)c3ccc(Cl)cc3)ccc2OC[C@@H]2O[C@H](CC(=O)O)CC[C@@H]21,4,.,.,.,0,-3
Nc1ccc(CC(N)c2csc(Nc3cc(Oc4ccccc4)ncn3)n2)cc1 (stereo not drawn),-8,14,-27,25*,-6,-2
Cc1ccc(C(=O)N/C(=C\c2ccc(-c3ccc(Br)cc3)o2)C(=O)NCCCN(C)C)cc1,.,1,-44,25*,27,.
Fc1ccc(-c2ccc(C3[C@@H]4CN(Cc5ccccc5)C[C@H]3N4)cc2)cc1 (stereo partly drawn),-13,0,78*!,20,75*!,.
O=C(O)c1ccc2c(=O)n(-c3ccccc3)c(=S)[nH]c2c1,-4,-2,-17,1,27,-8
Cc1ccc(C(=O)c2c3ccccc3[n+]([O-])n2CCO)cc1,-4,0,-5,-3,48*,0
Cc1noc(C)c1NC(=O)Nc1ccc2c(c1)C(=O)N([C@H](C)CO)C[C@@H](C)[C@H](CN(C)C(=O)Nc1ccc(F)cc1)OCCCC[C@H](C)O2,1,2,2,-1,15,.
COC(=O)c1ccc(C2C(Oc3ccc(OC)cc3)C(=O)N2CCc2ccc(F)cc2)cc1 (stereo not drawn),5,.,.,.,113*,.
COc1ccc(Cl)cc1C(=O)Nc1cc(=O)n(C)c(=O)n1C,-7,2,-5,49*,3,-1
COc1cccc(-c2ccc3c(c2)O[C@@H](CN(C)C(=O)C2CC2)[C@@H](C)CN([C@H](C)CO)S3(=O)=O)c1,-15,-2,-5,-12,-7,-5
SMILES,PGC1a acetyl inh,ERAP1 inh,RAD52 inh,MLL AF4-AF9 inh,INS-1E GSIS act,RAD54 branch
CC(=O)N1CCN(C(=O)COC(=O)c2ccc(S(C)(=O)=O)cc2)CC1,8,0,-9,-1,67*,-4
Cc1cccc(-c2ccc(C3[C@@H]4CN(C(=O)C5CCCCC5)C[C@H]3N4)cc2)c1 (stereo partly drawn),5,.,.,.,213*!,.
O=[N+]([O-])c1ccc(Cl)c(-c2ccc(/C=N/n3cnnc3)o2)c1,5,-1,-30,-14,14,6
COc1ccccc1S(=O)(=O)N[C@H]1C=C[C@@H](CC(=O)NCc2cccc(F)c2)O[C@H]1CO,16,1,-9,-2,8,-2
CCOC(=O)c1cnc2ccc(C(=O)OC)cc2c1Nc1ccc(C(=O)O)cc1,8,4,-17,2,19,.
O=C(C[C@@H]1C=C[C@@H](NC(=O)c2ccc(F)cc2)[C@H](CO)O1)NCCc1ccncc1,2,2,5,-1,15,0
C[C@@H]1CN([C@H](C)CO)C(=O)c2cccc(NC(=O)CCCCCC(=O)Nc3ccccc3N)c2O[C@H]1CN(C)C(=O)Nc1ccc(F)cc1,-1,-5,-37,3,6,.
N#Cc1c(-c2ccco2)cc(C2CC2)nc1N,1,.,.,.,71*,-1
CN(C)CCCNC(=O)[C@@H]1[C@@H](CO)[C@@H]2Cn3c(cccc3=O)[C@@H]2N1C(=O)Nc1ccccc1,-3,-2,7,-1,-3,-7
C[C@H]1CN([C@@H](C)CO)C(=O)c2cc(N(C)C)ccc2O[C@@H]1CN(C)Cc1ccc(-c2ccccc2)cc1,-3,-4,10,40*,-5,-16
Cc1c(C)c2c(OCC(=O)NCC(=O)NCC(=O)O)cc3c(c2oc1=O)CCC(C)(C)O3,2,2,-23,0,4,-6
CCOc1cc(CNc2cccc3[nH]c(C)nc23)ccc1OC,-3,-5,6,30*,27,-11
CCc1ccc(N(C2C=CS(=O)(=O)C2)S(=O)(=O)c2ccccc2)cc1 (stereo not drawn),.,.,.,.,86*,.
C[C@@H]1CN([C@H](C)CO)C(=O)c2cc(C3=CCCCC3)cnc2O[C@@H]1CN(C)C(=O)c1ccccn1,-5,3,0,-4,-4,-9
COc1ccc(-c2c(C)nn3c(-c4ccccc4)cc(C)nc23)cc1,.,3,-15,27*,1,-10
CO[C@H]1CN(C)C(=O)c2ccc(NC(=O)c3ccc(Oc4ccccc4)cc3)cc2OC[C@H](C)NC[C@@H]1C,-13,-4,51*,11,-6,7
C(=C\c1ccc(C2[C@@H]3CN(Cc4ccccn4)C[C@H]2N3)cc1)/c1ccccc1 (stereo partly drawn),-4,-1,42,20,-28,.
CCOC(=O)c1ccc2ncc(C(=O)OCC)c(NCCCN3CCOCC3)c2c1,-24,.,.,.,.,34
CCN=C1NC(c2ccc(F)cc2)C(C(=O)OC)=C(C)N1Cc1cccc(C(F)(F)F)c1 (stereo not drawn),.,-2,-11,.,19,.
CNC[C@H]1Oc2cc(C#Cc3ccc(OC)cc3)ccc2S(=O)(=O)N([C@H](C)CO)C[C@@H]1C,-18,2,56*,9,-10,-4
C[C@@H]1CCCCO[C@H](CN(C)C)[C@@H](C)CN([C@H](C)CO)C(=O)c2cc(NC(=O)Nc3ccc(C(F)(F)F)cc3)ccc2O1,-1,3,23,2,6,-5
Cc1noc(C)c1S(=O)(=O)Nc1ccc2c(c1)C(=O)N([C@@H](C)CO)C[C@@H](C)[C@@H](CN(C)CC1CCCCC1)OCCCC[C@@H](C)O2,85*,1,24,4,11,13
Cc1ccc(-c2csc(=Nc3cccnc3)n2CCCn2ccnc2)cc1C,.,5,-17,37*,.,.
